Data published in PubChem BioAssay (NCATS).
“And” between values parts separate entries of the source, which are not always exact repeats. Equal entries are not always repeated. Results filed as inconclusive are left out. The source made the active and inactive calls. Unless noted, calls follow the shape of the full dose curve.

How the values were obtained:
[1] = molecular target: Glucocorticoid receptor (Homo sapiens) (UniProt P04150); test: qHTS assay for small molecule agonists of glucocorticoid receptor signaling (AID 588532; active = well fitted curve in the direction sought with a large enough effect in the signal ratio, with a control signal flat; the % refers to the signal ratio;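 also: 100% = dexamethasone at 0.1 µM and 0% = DMSO only wells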); settings: HeLa MMTV-bla, beta-lactamase ratio, agonist, 18 h; stronger effect = higher value; percent of dexamethasone control, DMSO zero
Sequence of Glucocorticoid receptor (Homo sapiens) (P04150 whole entry, looked up): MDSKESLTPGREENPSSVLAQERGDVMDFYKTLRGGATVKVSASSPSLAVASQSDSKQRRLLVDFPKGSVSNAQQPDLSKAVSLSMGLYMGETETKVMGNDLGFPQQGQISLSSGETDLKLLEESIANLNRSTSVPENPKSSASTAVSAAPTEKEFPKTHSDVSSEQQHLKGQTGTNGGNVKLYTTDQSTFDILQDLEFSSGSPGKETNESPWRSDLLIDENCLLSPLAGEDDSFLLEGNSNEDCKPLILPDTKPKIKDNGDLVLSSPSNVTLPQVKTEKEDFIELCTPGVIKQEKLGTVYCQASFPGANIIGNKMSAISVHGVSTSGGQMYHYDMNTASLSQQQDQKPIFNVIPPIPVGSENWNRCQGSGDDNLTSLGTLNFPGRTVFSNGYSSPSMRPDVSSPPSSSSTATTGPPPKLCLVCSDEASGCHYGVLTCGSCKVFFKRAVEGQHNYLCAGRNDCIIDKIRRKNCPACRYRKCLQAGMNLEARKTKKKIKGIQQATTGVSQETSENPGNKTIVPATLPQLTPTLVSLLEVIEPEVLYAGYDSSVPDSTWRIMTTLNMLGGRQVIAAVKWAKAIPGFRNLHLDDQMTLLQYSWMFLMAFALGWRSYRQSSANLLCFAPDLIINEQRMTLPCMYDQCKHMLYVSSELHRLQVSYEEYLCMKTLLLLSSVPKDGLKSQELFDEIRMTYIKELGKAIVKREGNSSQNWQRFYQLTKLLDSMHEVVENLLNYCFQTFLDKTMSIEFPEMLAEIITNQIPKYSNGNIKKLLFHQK
Procedure, shortened: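 MMTV-bla HeLa beta-lactamase reporter cells in 1% charcoal/dextran FBS medium, compounds up to 92 uM for 18 h at 37 C, CCF4 readout; normalized to 0.1 uM dexamethasone (100%), EC50 and efficacy from Hill fits.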

[2] = molecular target: Glucocorticoid receptor (Homo sapiens) (UniProt P04150); test: qHTS assay for small molecule antagonists of glucocorticoid receptor signaling (AID 588533; active = well fitted inhibition curve with a large enough effect in the signal ratio, with a control signal flat, not every such curve was filed as active; the % refers to the signal ratio; also: % is scaled to controls: 0 for no effect and ±100 for the full control effect); settings: HeLa MMTV-bla, GRE beta-lactamase ratio, antagonist mode, 18 h; series mostly up to 76.8 µM
Procedure, shortened: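 Antagonist-mode qHTS: compound titrations added to GRE-bla HeLa cells, then dexamethasone 2 nM final; 18 h, 37 C. CCF4 FRET fluorescence normalized to dexamethasone and DMSO; IC50 from Hill fit.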

[3] = qHTS assay for small molecule antagonists of peroxisome proliferator-activated receptor delta signaling (AID 588535; active = well fitted inhibition curve with a large enough effect in the signal ratio, with a control signal flat, not every such curve was filed as active; the % refers to the signal ratio;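 as to max response: cells co-treated with a PPAR-delta agonist as stimulator during compound exposure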); settings: HEK293T PPARd-UAS-bla, beta-lactamase FRET ratio, 18 h; 460 nm channel
Procedure, shortened: (§1)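 Antagonist-mode beta-lactamase reporter (GeneBLAzer PPAR-delta-UAS-bla) in HEK293T cells, 2% charcoal/dextran FBS, 4000 cells/well. Compound titrations, 18 h at 37 C; CCF4 ratio read, IC50 and efficacy from Hill fits.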

[4] = molecular target: Peroxisome proliferator-activated receptor gamma (Homo sapiens) (UniProt P37231); test: qHTS assay for small molecule agonists of peroxisome proliferator-activated receptor gamma signaling (AID 588536; active = well fitted curve in the direction sought with a large enough effect in the signal ratio, with a control signal flat, not every such curve was filed as active; the % refers to the signal ratio;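 also: 0% = DMSO basal wells and 100% = rosiglitazone at 2 µM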); settings: HEK293 PPARg-UAS-bla, beta-lactamase ratio, 16 h, percent of rosiglitazone response, DMSO as zero; series mostly up to 76.7 µM
Sequence of Peroxisome proliferator-activated receptor gamma (Homo sapiens) (P37231 whole entry, looked up): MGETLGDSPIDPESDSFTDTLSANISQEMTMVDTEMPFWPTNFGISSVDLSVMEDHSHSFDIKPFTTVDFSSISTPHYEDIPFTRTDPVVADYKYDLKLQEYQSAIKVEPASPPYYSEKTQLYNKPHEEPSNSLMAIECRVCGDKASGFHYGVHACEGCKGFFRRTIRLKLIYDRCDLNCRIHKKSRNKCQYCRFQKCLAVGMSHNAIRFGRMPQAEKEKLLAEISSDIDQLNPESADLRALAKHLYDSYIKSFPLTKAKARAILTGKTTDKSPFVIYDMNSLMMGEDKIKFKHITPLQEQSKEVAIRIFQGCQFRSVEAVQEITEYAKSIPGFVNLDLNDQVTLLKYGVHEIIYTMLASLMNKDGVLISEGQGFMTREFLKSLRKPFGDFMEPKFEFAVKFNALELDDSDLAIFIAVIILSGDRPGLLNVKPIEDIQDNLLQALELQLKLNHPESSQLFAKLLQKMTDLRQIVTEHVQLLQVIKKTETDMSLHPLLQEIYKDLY
Procedure, shortened: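 HEK293 UAS-bla reporter line, 1% charcoal/dextran FBS; titration, 16 h, 37 C; CCF4 loading 2 h RT; fluorescence 460/530 nm. Normalized to rosiglitazone 2 uM = 100%, DMSO = 0%.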

[5] = molecular target: Peroxisome proliferator-activated receptor gamma (Homo sapiens) (UniProt P37231); test: qHTS assay for small molecule antagonists of peroxisome proliferator-activated receptor gamma signaling (AID 588537; active = well fitted inhibition curve with a large enough effect in the signal ratio, with a control signal flat, not every such curve was filed as active; the % refers to the signal ratio;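 also: reporter cells co-stimulated with 50 nM rosiglitazone agonist during compound treatment; % of control where 0% means no effect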); settings: HEK293 PPARg-UAS-bla, beta-lactamase ratio, antagonist mode; series mostly up to 76.8 µM
Procedure, shortened: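 PPARγ-UAS-bla HEK293 cells (3000/well) in 1% charcoal/dextran-stripped FBS are treated with compound, then stimulated with 50 nM rosiglitazone for 16 h at 37 °C. Read-out is CCF4 β-lactamase fluorescence after 2 h at RT. IC50 comes from Hill fits normalised to rosiglitazone and DMSO.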

[6] = molecular target: Vitamin D3 receptor (Homo sapiens) (UniProt P11473); test: qHTS assay for small molecule antagonists of vitamin D receptor signaling (AID 588541); settings: HEK293T VDR-UAS-bla, beta-lactamase ratio, antagonist mode; series mostly up to 76.7 µM;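 also: receptor activated by calcitriol during compound treatment; % is scaled to controls: 0 for no effect and ±100 for the full control effect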
Sequence of Vitamin D3 receptor (Homo sapiens) (P11473 whole entry, looked up): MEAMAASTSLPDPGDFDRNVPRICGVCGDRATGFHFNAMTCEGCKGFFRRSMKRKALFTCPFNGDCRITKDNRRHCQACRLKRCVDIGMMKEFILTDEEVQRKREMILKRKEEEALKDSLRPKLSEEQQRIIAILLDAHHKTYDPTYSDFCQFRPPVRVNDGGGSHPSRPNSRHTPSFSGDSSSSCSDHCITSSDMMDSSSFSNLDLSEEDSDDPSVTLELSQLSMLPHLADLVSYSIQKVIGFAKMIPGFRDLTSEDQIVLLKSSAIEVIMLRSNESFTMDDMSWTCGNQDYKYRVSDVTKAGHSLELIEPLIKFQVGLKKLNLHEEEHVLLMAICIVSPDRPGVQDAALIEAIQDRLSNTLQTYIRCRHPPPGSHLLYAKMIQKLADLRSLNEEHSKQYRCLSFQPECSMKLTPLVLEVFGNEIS
Procedure, shortened: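 VDR-UAS-bla HEK293T cells in 2% charcoal-stripped FBS were stimulated with 1-alpha,25-dihydroxyvitamin D3 (3 nM final) plus compound for 16 h at 37 C. The beta-lactamase CCF4 readout was normalized to 50 nM agonist and DMSO, and Hill fits gave IC50.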

[7] = molecular target: Vitamin D3 receptor (Homo sapiens) (UniProt P11473); test: qHTS assay for small molecule agonists of vitamin D receptor signaling (AID 588543); settings: HEK293T VDR-UAS-bla, beta-lactamase ratio, 16 h; series mostly up to 76.8 µM;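 also: 0% = DMSO basal and 100% = reference agonist control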
Procedure, shortened: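 VDR-UAS-bla HEK293T cells, 2000/well, 2% charcoal-stripped FBS; compound titration 16 h at 37 C; CCF4 beta-lactamase ratio read. Normalized to 50 nM 1-alpha,25-dihydroxyvitamin D3 (100%) and DMSO; Hill fit gives EC50, efficacy.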

[8] = molecular target: Peroxisome proliferator-activated receptor delta (Homo sapiens) (UniProt Q03181); test: qHTS assay for small molecule antagonists of peroxisome proliferator-activated receptor delta signaling (AID 588535); settings: HEK293T PPARd-UAS-bla, beta-lactamase FRET ratio, 18 h; series mostly up to 76.7 µM;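 as to max response: cells co-treated with a PPAR-delta agonist as stimulator during compound exposure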
Sequence of Peroxisome proliferator-activated receptor delta (Homo sapiens) (Q03181 whole entry, looked up): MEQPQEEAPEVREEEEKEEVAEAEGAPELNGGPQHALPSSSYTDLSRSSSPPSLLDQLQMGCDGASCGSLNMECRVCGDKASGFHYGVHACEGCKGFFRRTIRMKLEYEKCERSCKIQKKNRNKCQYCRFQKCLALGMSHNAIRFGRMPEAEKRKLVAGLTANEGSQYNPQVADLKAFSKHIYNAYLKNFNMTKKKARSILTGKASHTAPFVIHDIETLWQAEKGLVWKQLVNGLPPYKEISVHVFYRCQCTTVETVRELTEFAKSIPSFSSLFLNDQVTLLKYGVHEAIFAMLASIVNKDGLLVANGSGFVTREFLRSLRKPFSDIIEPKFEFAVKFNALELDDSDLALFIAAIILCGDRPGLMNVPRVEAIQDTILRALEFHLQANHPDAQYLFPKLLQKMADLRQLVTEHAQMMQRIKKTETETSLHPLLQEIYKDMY
Procedure, shortened: as §1

CCCCCCC=O
-42.7%: max response [3]
inactive: activation [1] -0.214% | outcome [2] | outcome [4] | outcome [5] | outcome [6] | outcome [7]

O=[N+]([O-])c1c(Cl)cc(Cl)cc1Cl
0.0891%: max response [3]
inactive: activation [1] 0.964% | outcome [2] | Potency [8] | outcome [4] | outcome [5] | outcome [6] | outcome [7]

CC(O)COC(C)(C)C (configuration not stated)
-1.74%: max response [3]
inactive: activation [1] -7.34% | outcome [2] | Potency [8] | outcome [4] | outcome [7]

CCOCC(=O)O
-19%: max response [3]
inactive: activation [1] 2.71% | outcome [2] | Potency [8] | outcome [4] | outcome [5] | outcome [6] | outcome [7]

CC(C)C(C)C
inactive: activation [1] -6.49% | outcome [2] | outcome [4] | outcome [5]

CC=C(Cl)Cl
inactive: activation [1] -2.89% | outcome [2] | Potency [8] | outcome [4] | outcome [5] | outcome [6] | outcome [7]
24.9%: max response [3]

c1ccc2c(c1)ccc1ncccc12
23.6%: max response [3]
inactive: activation [1] -5.6% | outcome [2] | Potency [8] | outcome [4]

Cc1c(N)cccc1[N+](=O)[O-]
inactive: activation [1] -3.4% | outcome [2] | Potency [8] | outcome [4]
-31.1%: max response [3]

CC(C)=CCC/C(C)=C/C=O
-1.69% and 16.6%: max response [3]
inactive: activation [1] -2.98% and -2.55% | outcome [2] | outcome [4] | outcome [6] | outcome [7]

O=[N+]([O-])c1ccc(Cl)cc1Cl
inactive: activation [1] 2.45% | outcome [2] | outcome [4] | outcome [5]
2.66%: max response [3]

O=C1NC(=O)c2cc([N+](=O)[O-])ccc21
inactive: activation [1] -4.49% | outcome [2] | Potency [8] | outcome [4]
-20.7%: max response [3]

O=C(O)c1cccc([N+](=O)[O-])c1
inactive: activation [1] 3.85% | outcome [2] | Potency [8] | outcome [4] | outcome [5]
27.4% and 43.1%: max response [3]

ICCc1ccccc1
13.6%: max response [3]
inactive: activation [1] -2.34% | outcome [2] | outcome [4] | outcome [6] | outcome [7]

O=C(O)c1cccc(Cl)c1Cl
inactive: activation [1] 6.71% | outcome [2] | Potency [8] | outcome [4] | outcome [5] | outcome [6] | outcome [7]
5.12%: max response [3]

Nc1cccc(S(=O)(=O)O)c1
inactive: activation [1] -6.32% | outcome [2] | Potency [8] | outcome [4] | outcome [6] | outcome [7]
-7.97%: max response [3]

CC(=O)OCCC(C)C
inactive: activation [1] 4.89% | outcome [2] | outcome [4] | outcome [5]
-13.3%: max response [3]

CC(C)=C1CCC(C)CC1=O (configuration not stated)
inactive: activation [1] -0.919% | outcome [2] | outcome [4] | outcome [5] | outcome [7]
-8.22%: max response [3]

CC/C(C)=N/O
inactive: activation [1] 3.82% | outcome [2] | outcome [7]

CCOc1ccccc1N
inactive: activation [1] -6.27% | outcome [4] | outcome [6] | outcome [7]

Nc1ccc([N+](=O)[O-])c(N)c1
inactive: activation [1] -8.8% | outcome [2] | outcome [4] | outcome [5] | outcome [6] | outcome [7]

O=C(O)/C=C/C(=O)O
-32%: max response [3]
inactive: activation [1] 27.1% | Potency [8] | outcome [6] | outcome [7]

Cc1ccc(Cl)cc1
-18%: max response [3]
inactive: activation [1] -1.4% | Potency [8] | outcome [4] | outcome [6] | outcome [7]

COc1ccc(N)c(OC)c1
inactive: activation [1] 4.84% | outcome [4] | outcome [5] | outcome [6] | outcome [7]

Fc1ccccc1
0.384%: max response [3]
inactive: activation [1] 1.06% | Potency [8] | outcome [6]

C1CCC2OC2C1 (configuration not stated)
38.4%: max response [3]
inactive: activation [1] -6.07% | Potency [8] | outcome [4] | outcome [6] | outcome [7]

O=C(O)c1ccc(Cl)cc1Cl
inactive: activation [1] -5.78% | outcome [4] | outcome [6] | outcome [7]

CCCCC(CC)COCC1CO1 (configuration not stated)
inactive: activation [1] -12.2% | outcome [2] | outcome [4] | outcome [6] | outcome [7]

Nc1nc(CC(=O)O)cs1
inactive: activation [1] 1.59% | outcome [2] | outcome [4] | outcome [5] | outcome [7]

CC(C)N=C=NC(C)C
inactive: activation [1] 4.13% | outcome [2] | outcome [4] | outcome [5] | outcome [6] | outcome [7]

CNc1ccc([N+](=O)[O-])cc1
inactive: activation [1] -3.38% | outcome [2] | outcome [4] | outcome [5]

Cc1ccc(C)c([N+](=O)[O-])c1
-7.2%: max response [3]
inactive: activation [1] -1.28% | outcome [4] | outcome [5] | outcome [7]

COc1ccc(OC)cc1
inactive: activation [1] -0.922% | Potency [8] | outcome [4] | outcome [6] | outcome [7]
-6.1%: max response [3]

O=C(O)c1ccccc1C(=O)O
inactive: activation [1] -4.91% | Potency [8]
14.7%: max response [3]

C=Cc1ccccn1
inactive: activation [1] -3.05% | outcome [2] | outcome [4] | outcome [5] | outcome [6] | outcome [7]

Cc1ccc2nc(-c3ccc(N)cc3)sc2c1S(=O)(=O)O
inactive: activation [1] 22.8% | outcome [5] | outcome [6]

Cc1ccco1
inactive: activation [1] -1.2% | outcome [2] | outcome [4] | outcome [5] | outcome [7]

CC(C)CO
inactive: activation [1] -3.71% | outcome [6] | outcome [7]

CCCCCCCCC
inactive: activation [1] -2.92% | Potency [8] | outcome [4] | outcome [5] | outcome [6] | outcome [7]
3.26%: max response [3]

CC(C)(O)CCC(C)(C)O
inactive: activation [1] -3.83% | outcome [2] | outcome [4] | outcome [5] | outcome [6]

Cc1ccc2ccccc2c1[N+](=O)[O-]
inactive: activation [1] -8.32% | outcome [2] | outcome [4] | outcome [5] | outcome [6] | outcome [7]

CCOC(=O)C(C)C(C)=O (configuration not stated)
inactive: outcome [2]

CO[Si](CCCNCCC[Si](OC)(OC)OC)(OC)OC
inactive: activation [1] 5.31% | outcome [2] | outcome [4] | outcome [5] | outcome [7]

C=C(C)OC(C)=O
inactive: activation [1] -3.17% | outcome [2] | outcome [4] | outcome [6]

Cc1cccc(C)c1[N+](=O)[O-]
9.63% and 31.4%: max response [3]
inactive: activation [1] 4.67% and -8.43% | Potency [8] | outcome [4] | outcome [5] | outcome [6] | outcome [7]

O=C1OC(=O)c2c(Br)c(Br)c(Br)c(Br)c21
inactive: activation [1] -2.08% and -7.32% | Potency [8] | outcome [4] | outcome [5] | outcome [6] | outcome [7]
19.7% and -28%: max response [3]

CC(C)(C)c1ccc(OCC2CO2)cc1 (configuration not stated)
inactive: activation [1] -4.85% | outcome [7]
18.6%: max response [3]

NC(=O)CCCCC(N)=O
inactive: activation [1] -2.82% | outcome [4] | outcome [5] | outcome [6] | outcome [7]

O=Cc1ccc(C(=O)O)cc1
inactive: activation [1] 3.49% | outcome [4]

C=CCOC(=O)COCCC(C)C
79.8%: max response [3]
inactive: outcome [2] | Potency [8] | outcome [4]

CCOC(=O)OCC
inactive: activation [1] -5.65% | outcome [2] | outcome [4] | outcome [5] | outcome [6] | outcome [7]

C1CCCC1
inactive: activation [1] 2.06% | outcome [2] | outcome [4] | outcome [5] | outcome [7]

CC(=O)C1(C)CC2=C(CCCC2(C)C)CC1C (configuration not stated)
inactive: activation [1] -5.53% | outcome [4] | outcome [6] | outcome [7]
12.6%: max response [3]

CC(C)Nc1ccccc1
inactive: activation [1] -8.21% | Potency [8] | outcome [4] | outcome [6] | outcome [7]
31.6%: max response [3]

C=CCn1c(=O)n(CC=C)c(=O)n(CC=C)c1=O
inactive: activation [1] -0.0268% | outcome [2] | outcome [4] | outcome [5] | outcome [6] | outcome [7]

O=C(O)c1cc(Cl)cc(Cl)c1
inactive: activation [1] -5.57% | Potency [8] | outcome [4] | outcome [5]
29.5%: max response [3]

OC1CCCC1
inactive: activation [1] 0.774% | outcome [2] | outcome [4] | outcome [5] | outcome [6] | outcome [7]

CCN(CC)c1cccc(O)c1
12.9%: max response [3]
inactive: activation [1] -1.18% | Potency [8] | outcome [4]

CCCCC(CC)C(=O)O (configuration not stated)
18%: max response [3]
inactive: Potency [8] | outcome [4] | outcome [5]

S=C([S-])NCCNC(=S)[S-].[Zn+2]
inactive: outcome [2] | outcome [4] | outcome [5] | outcome [7]

CNc1ccccc1
inactive: outcome [2] | Potency [8] | outcome [4] | outcome [6] | outcome [7]
-16.9%: max response [3]

CC(=O)c1ccc([N+](=O)[O-])cc1
10.4%: max response [3]
inactive: outcome [2] | outcome [4] | outcome [6] | outcome [7]
